Assay [1] is described as follows: HepG2 liver cancer cell viability effects, profiling panel, resazurin fluorescence, 24 h, PK04 Diversity Set (AID 1172). As to conditions: higher = more signal. On the technique in general: Alamar Blue is a resazurin reagent that responds to reducing activity.
Assay [2] can be described thus: basal S. cerevisiae growth modulation, no modifier, primary screen, OD600, strain BY4716, 24 h, basal condition (AID 1173). Particulars: OD600, 24 h, higher = more signal, called active from +8 up or from −8 down.
A short description of assay [3]: MM1S myeloma cell viability, profiling panel, resazurin fluorescence, basal, 24 h, PK04 Diversity Set (AID 1174).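 Also: MM1S multiple myeloma cell line.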 Particulars: higher = more signal, called active from +8 up or from −8 down.
The target in assay [4] is Dihydroorotate dehydrogenase (quinone), mitochondrial (Plasmodium falciparum (isolate 3D7)) (UniProt Q08210). Kind of assay: PfDHODH enzyme inhibitors, primary screen, biochemical, C-terminal His tag, absorbance 600 nm (AID 1175).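 Also: recombinant parasite enzyme with a five histidine tag at its C terminus.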 As to conditions: DCIP absorbance 600 nm, higher = more signal, called active from +8 up or from −8 down.
Assay [5] in a line: P. aeruginosa biofilm formation inhibitors, primary screen, strain PAO1, LB-PBS medium, absorbance 600 nm (AID 1176). Particulars: P. aeruginosa PAO1 growth/biofilm, A600, 12 h; higher = more signal.
A short description of assay [6]: S. cerevisiae RM11-1a growth modifiers, primary screen, strain RM11-1a, OD600, basal, 24 h (AID 1177).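 Also: cultures grown under basal conditions with no added stressor.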 As to conditions: OD600, 24 h, higher = more signal, called active from +8 up or from −8 down.
Assay [7] is described as follows: E. coli acrAB mutant growth effects, primary screen, E. coli filamentation inducers, strain DRC39, OD650, 24 h (AID 1178).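 Also: growth measured as culture turbidity by optical density at 650 nm.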 As to conditions: higher = more signal, called active from +8 up or from −8 down.
A short description of assay [8]: E. coli acrAB mutant growth effects, primary screen, E. coli filamentation inducers, strain DRC39, OD650, 48 h (AID 1179).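 Also: screen aims at cell division blockers that make cells filament.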 Particulars: E. coli DRC39 delta-acrAB growth, higher = more signal, called active from +8 up or from −8 down.
A short description of assay [9]: RPMI8226 myeloma cell viability, profiling panel, resazurin fluorescence, basal, 24 h, PK04 Diversity Set (AID 1180).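 Also: RPMI8826 multiple myeloma cell line at 5000 cells per well.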 As to conditions: higher = more signal.
Assay [10] concerns the target E3 ubiquitin-protein ligase XIAP (Homo sapiens) (UniProt P98170). The assay can be described thus: XIAP binders, primary screen, biophysical, small-molecule microarray, fluorescence 635 nm (AID 1181).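 Also: score merges 667 nm emission and signal to noise over triplicate slides.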 As to conditions: small-molecule microarray binding, higher = more signal.
Assay [11] deals with XIP peptide (Xip251-270) binding. Kind of assay: small-molecule binders of XIP peptide, primary screen, biochemical, small-molecule microarray, fluorescence 635/667 nm, 0.1 µg/mL protein (AID 1182). Particulars: fluorescent protein binding, 635 nm, higher = more signal, called active from +8 up or from −8 down.
Assay [12] relates to XIP peptide (Xip251-270). The assay can be described thus: small-molecule binders of XIP peptide, primary screen, biochemical, small-molecule microarray, fluorescence 635/667 nm, 0.5 µg/mL protein (AID 1183). As to conditions: small-molecule microarray binding, fluorescence 635 nm; higher = more signal.
Assay [13] is described as follows: Plasmodium falciparum growth inhibition, primary screen, strain 3D7, DAPI fluorescence, 100 nL (AID 1184).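 Also: parasites grown inside human red blood cells in medium with human serum.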 As to conditions: P. falciparum 3D7 growth, 3 d, higher = more signal.
The target of assay [14] is Homeobox protein Hox-A13 (Mus musculus) (UniProt Q62424). The assay can be described thus: inhibitors of HoxA13-DNA binding, primary screen, biochemical, fluorescence polarization, labeled oligonucleotide (AID 1185). Particulars: 15 min, higher = more signal, called active from +8 up or from −8 down.
The nature of assay [15]: inhibitors of hydroxyurea-induced Chk1 phosphorylation, primary screen, imaging, HeLa, phospho-Chk1 antibody, percent positive cells (AID 1186). Particulars: hydroxyurea-induced phospho-Chk1 immunofluorescence imaging, higher = more signal.
A short description of assay [16]: inhibitors of hydroxyurea-induced Chk1 phosphorylation, primary screen, imaging, HeLa, phospho-Chk1 nuclear intensity (AID 1187). Particulars: hydroxyurea-induced phospho-Chk1 immunofluorescence imaging, higher = more signal.

Molecules are shown by their SMILES. Active and inactive are the calls of the source. Unless noted, no rule for the calls is given here.

Sequence of Dihydroorotate dehydrogenase (quinone), mitochondrial (Plasmodium falciparum (isolate 3D7)) (Q08210 whole entry, looked up): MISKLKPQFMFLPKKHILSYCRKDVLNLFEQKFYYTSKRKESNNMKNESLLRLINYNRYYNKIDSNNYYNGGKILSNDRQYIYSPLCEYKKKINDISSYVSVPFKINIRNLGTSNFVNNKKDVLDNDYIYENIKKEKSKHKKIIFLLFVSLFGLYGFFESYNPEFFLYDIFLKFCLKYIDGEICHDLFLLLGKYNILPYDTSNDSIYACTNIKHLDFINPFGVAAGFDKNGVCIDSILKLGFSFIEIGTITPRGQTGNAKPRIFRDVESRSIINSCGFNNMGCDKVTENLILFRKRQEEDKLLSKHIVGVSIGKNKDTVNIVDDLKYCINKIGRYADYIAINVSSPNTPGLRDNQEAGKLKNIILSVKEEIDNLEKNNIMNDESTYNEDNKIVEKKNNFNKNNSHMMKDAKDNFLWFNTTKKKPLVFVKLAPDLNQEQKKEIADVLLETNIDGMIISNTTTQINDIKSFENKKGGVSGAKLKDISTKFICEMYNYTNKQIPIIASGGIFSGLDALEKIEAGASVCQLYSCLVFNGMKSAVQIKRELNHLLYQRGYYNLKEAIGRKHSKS
Sequence of E3 ubiquitin-protein ligase XIAP (Homo sapiens) (P98170 whole entry, looked up): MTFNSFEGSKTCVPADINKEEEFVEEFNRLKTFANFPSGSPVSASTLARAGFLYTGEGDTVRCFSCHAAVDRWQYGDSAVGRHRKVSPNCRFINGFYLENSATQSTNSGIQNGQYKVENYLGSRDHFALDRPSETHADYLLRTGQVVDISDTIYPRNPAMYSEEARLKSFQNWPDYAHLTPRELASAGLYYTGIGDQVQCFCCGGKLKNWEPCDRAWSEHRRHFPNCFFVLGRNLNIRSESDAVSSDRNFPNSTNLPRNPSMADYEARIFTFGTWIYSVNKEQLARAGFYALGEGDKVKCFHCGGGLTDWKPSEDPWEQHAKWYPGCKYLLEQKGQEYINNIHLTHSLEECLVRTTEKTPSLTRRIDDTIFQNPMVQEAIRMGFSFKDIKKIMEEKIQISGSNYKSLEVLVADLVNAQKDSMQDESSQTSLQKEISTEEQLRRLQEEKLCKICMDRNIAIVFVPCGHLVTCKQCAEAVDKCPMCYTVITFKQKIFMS
Sequence of Homeobox protein Hox-A13 (Mus musculus) (Q62424 whole entry, looked up): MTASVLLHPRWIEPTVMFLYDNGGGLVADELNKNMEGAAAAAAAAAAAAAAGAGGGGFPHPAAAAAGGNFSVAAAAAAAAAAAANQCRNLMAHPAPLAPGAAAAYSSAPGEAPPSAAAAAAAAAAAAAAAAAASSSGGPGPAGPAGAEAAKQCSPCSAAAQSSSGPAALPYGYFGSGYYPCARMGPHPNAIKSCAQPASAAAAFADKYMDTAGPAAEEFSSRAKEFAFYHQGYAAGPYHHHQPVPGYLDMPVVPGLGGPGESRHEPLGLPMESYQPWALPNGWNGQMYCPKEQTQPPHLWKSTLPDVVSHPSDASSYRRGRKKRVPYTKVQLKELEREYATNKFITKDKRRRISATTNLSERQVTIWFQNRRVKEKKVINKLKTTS

Regarding `COc1ccccc1CN1C(=O)c2ccccc2[C@@H](C(=O)NCCCN(C)C)[C@@H]1c1ccc(CO)cc1`, the z-score in assay [1] was 0.619; in assay [2] it was -1.37 (inactive); in assay [3] it was 1.22 (inactive); in assay [5], 0.292 (inactive); in assay [6], -0.942 (inactive); in [7], 0.65 (inactive). Further, the z-score in assay [8] is 1.37 (inactive); in assay [9], 1.09; in [13], -2.34; in assay [14] it was 3.27 (inactive); in [15], -0.343 (inactive); in assay [16] it was -0.136 (inactive). For the same molecule, the composite z-score in [4] is 0.0824 (inactive); in assay [10], -0.0426; in [11], -0.0888 (inactive); in assay [12], 0.66.

For the molecule `CCCCCCCCCCC(O)C1C=CC2C(=O)N(C)C(=O)C2N1N1CCCCC1` (stereo not drawn), the z-score in assay [1] is -1.36; in assay [2], 0.447 (inactive); in assay [3], -1.35 (inactive); in [5], 0.944 (inactive); in assay [6] it was 1.53 (inactive); in assay [7], -0.619 (inactive). The z-score is -0.373 (inactive) in assay [8]; -1.18 in assay [9]; -0.152 in assay [13]; -4.08 (inactive) in assay [14]; 0.552 (inactive) in assay [15]; 0.303 (inactive) in assay [16]. Further, the composite z-score in assay [4] was 1.24 (inactive); in assay [10], 0.0264; in assay [11], 0.0477 (inactive); in assay [12], 0.0634.

On to `CC(C)CNC(=O)[C@@H]1c2ccccc2C(=O)N(Cc2ccccc2Cl)[C@H]1c1ccc(CO)cc1`, for which the z-score in assay [1] is 0.611; in assay [2] it was -0.161 (inactive); in assay [3] it was 0.552 (inactive); in assay [5], 0.0435 (inactive); in [6], -0.239 (inactive); in assay [7], 0.219 (inactive). The z-score was 0.303 (inactive) in assay [8]; 0.943 in assay [9]; 0.134 in [13]; -1.47 (inactive) in [14]; 0.0107 (inactive) in assay [15]; 0.499 (inactive) in assay [16]. The composite z-score in assay [4] was -0.0116 (inactive); in assay [10], 0.199; in [11] it was 0.0394 (inactive); in assay [12], 0.8.

Regarding `CCOC(=O)C[C@H]1[C@H](OC(=O)c2ccc(-c3ccccc3)cc2)[C@@H](NC(=O)c2ccc3ccccc3c2)c2cc(OCCCO)ccc2N1C(=O)c1ccccc1`, the z-score in [1] is -0.491; in assay [2], 1.31 (inactive); in assay [3], -0.483 (inactive); in [5], 0.055 (inactive); in [6], 1.13 (inactive); in assay [7], -0.0319 (inactive). In addition, the z-score is -0.0532 (inactive) in [8]; -0.221 in assay [9]; -0.633 in [13]; -1.35 (inactive) in [14]; 0.0034 (inactive) in assay [15]; 0.241 (inactive) in assay [16]. In addition, the composite z-score in [4] is 0.622 (inactive); in [10], 0.0454; in assay [11], 0.377 (inactive); in [12], -0.0506.

For `Cc1c(NC(=O)/C(C#N)=C/c2ccc(Cl)cc2)c(=O)n(-c2ccccc2)n1C`, the z-score in assay [1] was 0.244; in assay [2] it was -0.429 (inactive); in [3] it was 0.103 (inactive); in assay [5] it was 0.888 (inactive); in assay [6] it was -0.704 (inactive); in assay [7] it was 1.43 (inactive). The z-score is 1.5 (inactive) in assay [8]; -0.345 in assay [9]; 0.468 in [13]; -3.94 (inactive) in assay [14]; -0.0496 (inactive) in assay [15]; -0.246 (inactive) in assay [16]. In addition, the composite z-score is -2.14 (inactive) in [4], -0.0871 in assay [10], 0.773 (inactive) in assay [11] and 0.876 in assay [12].

As to `CCCC[C@H]1OB(O)C[C@H]2C1=C(COC)C[C@H]1C(=O)C=CC(=O)[C@H]12`, the z-score was -0.796 in assay [1]; -3.96 (inactive) in assay [2]; -0.203 (inactive) in assay [3]; 1.52 (inactive) in assay [5]; 0.0887 (inactive) in assay [6]; 1.13 (inactive) in [7]. The z-score in assay [8] is 0.756 (inactive); in assay [9] it was -0.0072; in assay [13] it was -1.09; in [14] it was -6.74 (inactive); in assay [15], -0.591 (inactive); in assay [16], -0.434 (inactive). The composite z-score is -2.14 (inactive) in assay [4], -0.0238 in [10], 0.473 (inactive) in assay [11] and 0.407 in assay [12].

As to `C=C(/C(=C/C[C@@H](OC(C)=O)c1ccccc1OCCO)c1cc(C(=O)OC)ccc1OC)C(C)C`, the z-score in assay [1] was 0.862; in assay [2], -1.18 (inactive); in [3], -0.296 (inactive); in [5], 0.0478 (inactive); in assay [6], 0.508 (inactive); in assay [7], 1.62 (inactive). In addition, the z-score was 1.04 (inactive) in assay [8]; 0.676 in assay [9]; -2.8 in assay [13]; -4.71 (inactive) in [14]; 0.689 (inactive) in [15]; 0.766 (inactive) in assay [16]. In addition, the composite z-score in assay [4] is -1.22 (inactive); in [10], -0.323; in [11], 0.988 (inactive); in assay [12] it was 0.839.

For `CO[C@H]1O[C@H](CO)[C@@H](OC(=O)Nc2ccc(C(F)(F)F)cc2)[C@H](OC(=O)Nc2ccccc2-c2ccccc2)[C@H]1OC(=O)Nc1ccccc1-c1ccccc1`, the z-score in assay [1] was -5.27; in assay [2], 1.39 (inactive); in [3], -5.4 (inactive); in assay [5], 3.43 (inactive); in [6], 2.8 (inactive); in assay [7], -0.853 (inactive). Besides, the z-score is -1.25 (inactive) in assay [8]; -4.63 in [9]; -1.8 in assay [13]; -3.72 (inactive) in [14]; 0.83 (inactive) in assay [15]; 0.784 (inactive) in assay [16]. Besides, the composite z-score was -0.132 (inactive) in assay [4], 0.201 in [10], 0.844 (inactive) in assay [11] and 0.701 in assay [12].

Values taken from PubChem BioAssay.
